Test results reported in PubChem BioAssay AID1159580 (chemical genetic matrix, 2015).
About 2,000 (36%) of roughly 5,500 compounds were called active. About 18% were inconclusive and are not listed. Some of the results follow. Unmarked numbers belong to inactive results. Rule as the data show it: active = normalized growth mostly below about 0.91 (no sharp cut-off); inconclusive = no clear call, values can overlap the other calls; inactive = mostly above about 0.92.

Test: chemical genetic growth profiling, strain panel (AID 1159580);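 also: tested at 20 µM; growth read once vehicle control cultures reached saturation at 30 °C; 1 = growth at the plate median or of vehicle wells; lower values mean less growth of the strain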
Settings: S. cerevisiae deletion strains, growth OD

OC[C@H]1OC([S-])[C@H](O)[C@@H](O)[C@@H]1O.[Au+] (stereo partly drawn)
normalized growth (locus YAL021C, strain ccr4, stronger effect = lower value): 1.03
normalized growth (locus YAL026C, strain drs2, stronger effect = lower value): 1.03
normalized growth (locus YAL030W, strain snc1, stronger effect = lower value): 1.03
normalized growth (locus YBL061C, strain skt5, stronger effect = lower value): 1.02
normalized growth (locus YBR009C, strain hhf1, stronger effect = lower value): 1.02
normalized growth (locus YBR023C, strain chs3, stronger effect = lower value): 1.01
normalized growth (locus YBR171W, strain sec66, stronger effect = lower value): 1.01
normalized growth (locus YBR231C, strain swc5, stronger effect = lower value): 1.02
normalized growth (locus YBR279W, strain paf1, stronger effect = lower value): 1.01
normalized growth (locus YCL011C, strain gbp2, stronger effect = lower value): 1
normalized growth (locus YCL016C, strain dcc1, stronger effect = lower value): 1
normalized growth (locus YCL069W, strain vba3, stronger effect = lower value): 1.01
normalized growth (locus YCR088W, strain abp1, stronger effect = lower value): 1.01
normalized growth (locus YDL005C, strain med2, stronger effect = lower value): 1.02
normalized growth (locus YDL040C, strain nat1, stronger effect = lower value): 1.01
normalized growth (locus YDR001C, strain nth1, stronger effect = lower value): 1
normalized growth (locus YDR069C, strain doa4, stronger effect = lower value): 1.01
normalized growth (locus YDR137W, strain rgp1, stronger effect = lower value): 1.03
normalized growth (locus YDR159W, strain sac3, stronger effect = lower value): 1.06
normalized growth (locus YDR195W, strain ref2): 1.03
normalized growth (locus YDR297W, strain sur2, stronger effect = lower value): 1
normalized growth (locus YDR334W, strain swr1, stronger effect = lower value): 1.01
normalized growth (locus YDR335W, strain msn5, stronger effect = lower value): 1.02
normalized growth (locus YDR392W, strain spt3, stronger effect = lower value): 1.03
normalized growth (locus YEL003W, strain gim4, stronger effect = lower value): 1.01
normalized growth (locus YEL037C, strain rad23, stronger effect = lower value): 1.01
normalized growth (locus YEL061C, strain CIN8 (second series), stronger effect = lower value): 1.01
normalized growth (locus YER015W, strain faa2, stronger effect = lower value): 1.01
normalized growth (locus YER016W, strain bim1, stronger effect = lower value): 1.02
normalized growth (locus YER111C, strain swi4, stronger effect = lower value): 1.01
normalized growth (locus YER155C, strain BEM2 (second series), stronger effect = lower value): 1.05
normalized growth (locus YFR010W, strain ubp6, stronger effect = lower value): 1.02
normalized growth (locus YGL167C, strain pmr1, stronger effect = lower value): 1
normalized growth (locus YGL173C, strain kem1, stronger effect = lower value): 1.02
normalized growth (locus YGL227W, strain vid30, stronger effect = lower value): 1.01
normalized growth (locus YGL240W, strain doc1, stronger effect = lower value): 1.03
normalized growth (locus YGL253W, strain hxk2, stronger effect = lower value): 1.01
normalized growth (locus YHR013C, strain ard1, stronger effect = lower value): 1.02
normalized growth (locus YHR027C, strain rpn1, stronger effect = lower value): 0.992
normalized growth (locus YHR030C, strain SLT2, stronger effect = lower value): 1.05
normalized growth (locus YHR079C, strain IRE1, stronger effect = lower value): 1.1
normalized growth (locus YHR142W, strain chs7, stronger effect = lower value): 0.995
normalized growth (locus YJL092W, strain hpr5, stronger effect = lower value): 1.01
normalized growth (locus YJL095W, strain BCK1 (second series), stronger effect = lower value): 1.01
normalized growth (locus YJL095W, strain BCK1, stronger effect = lower value): 1.08
normalized growth (locus YJL115W, strain asf1, stronger effect = lower value): 1.01
normalized growth (locus YJL129C, strain trk1, stronger effect = lower value): 1.01
normalized growth (locus YJL154C, strain vps35, stronger effect = lower value): 1.01
normalized growth (locus YJL164C, strain tpk1, stronger effect = lower value): 1.01
normalized growth (locus YJL166W, strain qcr8, stronger effect = lower value): 1.02
normalized growth (locus YJL187C, strain SWE1, stronger effect = lower value): 1.02
normalized growth (locus YJR066W, strain TOR1, stronger effect = lower value): 0.998
normalized growth (locus YKL160W, strain elf1, stronger effect = lower value): 1
normalized growth (locus YKR026C, strain gcn3, stronger effect = lower value): 1.01
normalized growth (locus YKR091W, strain srl3, stronger effect = lower value): 1.01
normalized growth (locus YLL001W, strain dnm1, stronger effect = lower value): 1.01
normalized growth (locus YLL026W, stronger effect = lower value): 1.01
normalized growth (locus YLL041C, strain sdh2, stronger effect = lower value): 0.999
normalized growth (locus YLR027C, strain aat2, stronger effect = lower value): 1.02
normalized growth (locus YLR113W, strain HOG1, stronger effect = lower value): 1.17 [resistant] (active)
normalized growth (locus YLR221C, strain rsa3, stronger effect = lower value): 1.01
normalized growth (locus YLR258W, strain gsy2, stronger effect = lower value): 1.01
normalized growth (locus YLR262C, strain YPT6 (second series), stronger effect = lower value): 1
normalized growth (locus YLR320W, strain mms22, stronger effect = lower value): 1.02
normalized growth (locus YLR342W, strain FKS1, stronger effect = lower value): 1.01
normalized growth (locus YLR357W, strain rsc2, stronger effect = lower value): 1.01
normalized growth (locus YLR370C, strain arc18, stronger effect = lower value): 1.01
normalized growth (locus YLR384C, strain iki3, stronger effect = lower value): 0.987
normalized growth (locus YML120C, strain ndi1, stronger effect = lower value): 1.02
normalized growth (locus YMR058W, strain fet3, stronger effect = lower value): 1.01
normalized growth (locus YMR125W, strain sto1, stronger effect = lower value): 1.02
normalized growth (locus YMR129W, stronger effect = lower value): 1.01
normalized growth (locus YMR205C, strain PFK2, stronger effect = lower value): 1.03
normalized growth (locus YMR231W, strain pep5, stronger effect = lower value): 1.01
normalized growth (locus YNL071W, strain lat1, stronger effect = lower value): 1
normalized growth (locus YNL183C, strain NPR1, stronger effect = lower value): 1.02
normalized growth (locus YNL209W, strain ssb2, stronger effect = lower value): 1
normalized growth (locus YNL248C, strain rpa49, stronger effect = lower value): 1.01
normalized growth (locus YNL322C, strain KRE1 (second series), stronger effect = lower value): 1.01
normalized growth (locus YNR049C, strain mso1, stronger effect = lower value): 0.997
normalized growth (locus YOR001W, strain rrp6, stronger effect = lower value): 1.02
normalized growth (locus YOR070C, strain gyp1, stronger effect = lower value): 1
normalized growth (locus YOR080W, strain dia2, stronger effect = lower value): 1.01
normalized growth (locus YOR083W, strain WHI5, stronger effect = lower value): 0.996
normalized growth (locus YOR106W, strain vam3, stronger effect = lower value): 1.03
normalized growth (locus YOR231W, strain MKK1, stronger effect = lower value): 1.09
normalized growth (locus YOR265W, strain rbl2, stronger effect = lower value): 1.01
normalized growth (locus YOR270C, strain vph1, stronger effect = lower value): 1.27 [resistant] (active)
normalized growth (locus YOR290C, strain snf2, stronger effect = lower value): 1.01
normalized growth (locus YPL051W, strain arl3, stronger effect = lower value): 0.994
normalized growth (locus YPL078C, strain atp4, stronger effect = lower value): 1.03
normalized growth (locus YPL106C, strain sse1, stronger effect = lower value): 1.01
normalized growth (locus YPL240C, strain hsp82, stronger effect = lower value): 1.01
normalized growth (locus YPL256C, strain CLN2, stronger effect = lower value): 1.16

OCC1O[C@H](O)C(Cl)C(O)C1O (stereo partly drawn)
normalized growth (locus YAL013W, strain DEP1, stronger effect = lower value): 1.01
normalized growth (locus YAL040C, strain CLN3, stronger effect = lower value): 1.01
normalized growth (locus YCL061C, strain MRC1 (second series), stronger effect = lower value): 1.01
normalized growth (locus YDR363W, strain ESC2, stronger effect = lower value): 0.977
normalized growth (locus YER002W, strain NOP16, stronger effect = lower value): 1
normalized growth (locus YGR229C, strain SMI1, stronger effect = lower value): 0.994
normalized growth (locus YJR075W, strain HOC1, stronger effect = lower value): 0.984
normalized growth (locus YNL128W, strain TEP1, stronger effect = lower value): 1.01
normalized growth (locus YNL175C, strain NOP13, stronger effect = lower value): 1.02
normalized growth (locus YNL197C, strain WHI3, stronger effect = lower value): 0.986
normalized growth (locus YNL224C, strain SQS1, stronger effect = lower value): 1
normalized growth (locus YOR083W, strain WHI5 (second series), stronger effect = lower value): 1.02
normalized growth (locus YPL055C, strain LGE1, stronger effect = lower value): 0.979
normalized growth (locus YPL241C, strain CIN2, stronger effect = lower value): 1.01
